Marburg entry: qHTS for Inhibitors of binding or entry into cells for Marburg Virus | Marburg virus pseudotype entry/binding inhibition, cell-based | Potency, µM (doses to about 49.2 µM), for inactives: top-dose activity change, negative = inhibition, actives largely listed as inhibitors | 6.5% of 18,000 active
LASV entry inh: qHTS for Inhibitors of binding or entry into cells for Lassa Virus; 4.1% of 18,000 active; AID 720533, 2013; Lassa virus pseudotyped entry inhibition, cell-based qHTS; Potency, µM (series often up to 49.2 µM), for inactives: at the highest dose activity change, negative = inhibition, most hits filed as inhibitors
An asterisk follows results filed as active; ! = not confirmed by another sample; [ ] = dose if it differs, or a comment. Most compounds without a hit are left out; they make up all but 8.6% or so of the library. Calls follow the shape of the full dose curve; tested in HEK293 cells. % is scaled to controls: 0 for no effect and ±100 for the full control effect; potency is read from the fitted curve at half-maximal effect.

Screening CC1(C)CCC[C@@](C)([C@H]2CC[C@]3(C)[C@@H]2[C@H](O)C[C@@H]2[C@@]4(C)CC[C@H](O)C(C)(C)[C@@H]4[C@@H](O)C[C@]23C)O1 returned Marburg entry inconclusive and LASV entry inh 1.6%.
For COc1ccc(CN2CCOc3ccc(C(O)c4cccnc4)cc3C2)cc1 (centres undefined) the results were Marburg entry -8.8% and LASV entry inh 2.9%.
`CCCCCCCCCCCCCC[N+](C)(C)Cc1ccccc1` gave Marburg entry inconclusive and LASV entry inh 28.2µM*.
Screening COCCN1C(=O)C2=C(C1=O)C1N(C)c3ccccc3[C@@]13C[C@@H](CO)N(C(C)=O)C3=N2 (some centres undefined) returned Marburg entry 14.5%[8.59 µM] and LASV entry inh 3.2%[8.59 µM].
COc1ccccc1-c1nc(NCc2ccccc2)c2ccccc2n1 was read as Marburg entry 12.6µM* and LASV entry inh 14.1µM*.
Screening Cn1cc(C=C2C(=O)Nc3cccnc32)c2ccccc21 returned Marburg entry 9.8% and LASV entry inh -23.1%.
Screening C=CCN1[C@H](C)[C@@H](c2ccccc2)Oc2c(Cl)cccc2S1(=O)=O returned Marburg entry -28.4% and LASV entry inh -13.0%.
For COc1cc2c(cc1OC)-c1c(O)c(OC)cc3c1[C@H](C2)N(C)CC3 the results were Marburg entry 0.4% and LASV entry inh -7.9%.
Screening NC(=O)N1c2ccccc2CC(=O)c2ccccc21 returned Marburg entry 14.7% and LASV entry inh 1.2%.
Screening CC(C)(C)n1nc(-c2ccc(Cl)cc2)c2c(N)ncnc21 returned Marburg entry 39.0% and LASV entry inh 6.0%.
N#CC(C#N)=NNc1ccc(OC(F)(F)F)cc1 was read as Marburg entry 3.16µM* and LASV entry inh 1.26µM*.
`O=C/C=C/c1ccc(O)cc1` gave Marburg entry 9.9% and LASV entry inh 1.2%.
`COC1C[C@@H](O[C@@H]2C(C)C(=O)OC(C)C(C)[C@H](OC(C)=O)C(C)C(=O)[C@@]3(CO3)CC(C)C(OC3OC(C)CC(N(C)C)[C@H]3OC(C)=O)C2C)OC(C)[C@@H]1OC(C)=O` (some centres undefined) gave Marburg entry -0.6% and LASV entry inh 4.5%.
For O[C@@H]1CO[C@@H](C=Cc2ccccc2)[C@H]1OCc1cccc(Br)c1 the results were Marburg entry -5.3%[8.59 µM].
`CN(C)Cc1ccccc1-c1ccc2ncnc(NC3CCNCC3)c2c1` gave Marburg entry 7.08µM* and LASV entry inh 6.9%.
CN1CC[C@@]23c4ccccc4N[C@H]1[C@]21CCN(C)[C@@H]3Nc2ccccc21 was read as Marburg entry inconclusive and LASV entry inh -6.7%[17.8 µM].
For O=C1CCc2ccc(OCCCCN3CCN(c4cccc(Cl)c4Cl)CC3)cc2N1 the results were Marburg entry 1.8% and LASV entry inh inconclusive.
Screening CCC(C)C(=O)OC1C[C@@]2(C)C(c3ccoc3)OC(=O)CC23OC2(C)OC34C(OC(=O)C(C)C)[C@]3(O)C(OC(=O)C5(C)OC5C)[C@]5(C)CC3(O)[C@](C)(C5CC(=O)OC)C14O2 (some centres undefined) returned Marburg entry 14.1µM* and LASV entry inh 3.3%.
CSc1ccc2c(c1)[C@H](N1CCN(C)CC1)Cc1ccccc1S2 was read as Marburg entry 11.2µM* and LASV entry inh 28.2µM*!.
CN1CCN(C2=Nc3ccccc3Oc3ccc(Cl)cc32)CC1 was read as Marburg entry inconclusive and LASV entry inh -6.3%[17.8 µM].
COc1cccc([C@@H]2Oc3ccc(OC)cc3[C@H](O)[C@@H]2O)c1 was read as Marburg entry -6.9%[8.59 µM] and LASV entry inh -20.0%[8.59 µM].
C[N+](C)(C)CC#CCN1CCCC1=O was read as Marburg entry -2.0% and LASV entry inh 2.9%.
Screening N#Cc1cccc(-c2cc(NCc3cccs3)ncn2)c1 returned Marburg entry 38.9% and LASV entry inh 26.1%.
For CC(C)C[C@@H]1NC(=O)[C@H](CCCN)NC(=O)[C@H](C(C)C)NC(=O)[C@@H]2CCCN2C(=O)[C@@H](Cc2ccccc2)NC(=O)[C@H](CC(C)C)NC(=O)[C@H](CCCN)NC(=O)[C@H](C(C)C)NC(=O)[C@@H]2CCCN2C(=O)[C@@H](Cc2ccccc2)NC1=O the results were Marburg entry inconclusive and LASV entry inh 31.6µM*.
Screening C[C@H]1[C@@H](c2ccccc2)Oc2ccc(Cl)cc2S(=O)(=O)N1Cc1cccc(Cl)c1 returned Marburg entry 19.8% and LASV entry inh 3.8%.

Compound activity as filed in PubChem BioAssay.
